# According to article PMC7862700, “An all-to-all approach to the identification of sequence-specific readers for epigenetic DNA modifications on cytosine”:
# Key:
# Assay in all cases: DAPPL (digital affinity profiling via proximity ligation, sequencing); 10 mM Tris-HCl pH 7.5, 50 mM NaCl, 1 mM DTT, 4% glycerol, room temperature, 30 min; GST-TFs on glutathione beads, 16-mer random dsDNA library, 0.1% formaldehyde crosslink after washing; high values mean tight binding
# FEV = target: T1, FEV (Homo sapiens, UniProt Q99581 1-238); conditions: protein: recombinant; tags: N-terminal GST; dsDNA, one strand shown
# T1 sequence: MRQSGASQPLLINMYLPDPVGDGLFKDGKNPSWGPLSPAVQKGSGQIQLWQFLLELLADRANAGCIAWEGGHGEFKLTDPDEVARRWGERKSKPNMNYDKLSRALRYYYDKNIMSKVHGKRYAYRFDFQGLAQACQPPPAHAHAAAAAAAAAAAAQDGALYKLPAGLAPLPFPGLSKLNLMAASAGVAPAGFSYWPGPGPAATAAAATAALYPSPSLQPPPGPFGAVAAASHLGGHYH
# Procedure, shortened: (§1)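 Beads coated with glutathione captured GST-fused human transcription factors that had been expressed in yeast, and the factors were then given DNA barcodes and pooled with a tag-only sample. The pools were incubated with 200 nmole of a random double-stranded 16-mer DNA library in Tris/NaCl/DTT/glycerol buffer for 30 min at room temperature, washed, crosslinked with 0.1% formaldehyde and proximity-ligated with BsaI/T4 ligase at 37 °C for 1 h. PCR amplification and Illumina NextSeq500 sequencing came last. Binding signal is each hexamer's read frequency for a factor divided by its frequency for the tag-only sample.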
# ETV5 = ETV5 (Homo sapiens, UniProt P41161 1-510); conditions: protein: recombinant; tags: N-terminal GST; dsDNA, one strand shown
# Procedure, shortened: as §1
# HSF1 = HSF1 (Homo sapiens, UniProt Q00613 1-529); conditions: protein: recombinant; tags: N-terminal GST; chain copies: 3; dsDNA, one strand shown
# Procedure, shortened: as §1
# SPIC = target: T2, SPIC (Homo sapiens, UniProt Q8N5J4 1-248); conditions: protein: recombinant; tags: N-terminal GST; dsDNA, one strand shown
# T2 sequence: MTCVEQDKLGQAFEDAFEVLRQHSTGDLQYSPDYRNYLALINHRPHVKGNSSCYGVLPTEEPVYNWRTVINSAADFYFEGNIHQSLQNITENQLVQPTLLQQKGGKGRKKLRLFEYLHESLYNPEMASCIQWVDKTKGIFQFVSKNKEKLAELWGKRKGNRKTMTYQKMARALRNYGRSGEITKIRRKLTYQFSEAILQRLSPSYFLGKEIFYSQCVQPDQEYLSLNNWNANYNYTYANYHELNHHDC
# Procedure, shortened: as §1
# ELF4 = ELF4 (Homo sapiens, UniProt Q99607 1-663); conditions: protein: recombinant; tags: N-terminal GST; dsDNA, one strand shown
# Procedure, shortened: as §1
# ELK4 = target: T3, ELK4 (Homo sapiens, UniProt P28324-2 1-405); conditions: protein: recombinant; tags: N-terminal GST; dsDNA, one strand shown
# T3 sequence: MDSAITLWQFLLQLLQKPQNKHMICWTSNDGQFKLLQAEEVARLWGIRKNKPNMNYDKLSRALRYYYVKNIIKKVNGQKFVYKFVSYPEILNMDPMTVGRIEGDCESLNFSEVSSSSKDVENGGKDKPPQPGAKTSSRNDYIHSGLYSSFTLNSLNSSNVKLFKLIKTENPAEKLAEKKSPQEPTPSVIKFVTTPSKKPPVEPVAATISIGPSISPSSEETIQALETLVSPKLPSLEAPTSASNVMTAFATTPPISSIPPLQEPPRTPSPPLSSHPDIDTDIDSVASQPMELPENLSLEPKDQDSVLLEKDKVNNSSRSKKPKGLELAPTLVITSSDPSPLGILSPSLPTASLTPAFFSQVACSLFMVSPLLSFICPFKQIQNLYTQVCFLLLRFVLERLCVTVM
# Procedure, shortened: as §1
# ETV2 = target: T4, ETV2 (Homo sapiens, UniProt O00321 1-342); conditions: protein: recombinant; tags: N-terminal GST; dsDNA, one strand shown
# T4 sequence: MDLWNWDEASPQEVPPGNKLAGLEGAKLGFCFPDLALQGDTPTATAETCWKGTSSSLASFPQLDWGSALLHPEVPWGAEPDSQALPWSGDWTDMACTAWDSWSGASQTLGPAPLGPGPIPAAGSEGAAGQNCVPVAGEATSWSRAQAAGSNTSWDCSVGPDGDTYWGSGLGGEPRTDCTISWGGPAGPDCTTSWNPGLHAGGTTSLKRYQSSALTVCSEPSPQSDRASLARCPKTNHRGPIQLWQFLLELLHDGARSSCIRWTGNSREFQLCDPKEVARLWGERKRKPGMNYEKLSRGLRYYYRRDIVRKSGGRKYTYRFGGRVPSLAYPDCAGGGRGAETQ
# Procedure, shortened: as §1
# ELF3 = target: T5, ELF3 (Homo sapiens, UniProt P78545 1-371); conditions: protein: recombinant; tags: N-terminal GST; dsDNA, one strand shown
# T5 sequence: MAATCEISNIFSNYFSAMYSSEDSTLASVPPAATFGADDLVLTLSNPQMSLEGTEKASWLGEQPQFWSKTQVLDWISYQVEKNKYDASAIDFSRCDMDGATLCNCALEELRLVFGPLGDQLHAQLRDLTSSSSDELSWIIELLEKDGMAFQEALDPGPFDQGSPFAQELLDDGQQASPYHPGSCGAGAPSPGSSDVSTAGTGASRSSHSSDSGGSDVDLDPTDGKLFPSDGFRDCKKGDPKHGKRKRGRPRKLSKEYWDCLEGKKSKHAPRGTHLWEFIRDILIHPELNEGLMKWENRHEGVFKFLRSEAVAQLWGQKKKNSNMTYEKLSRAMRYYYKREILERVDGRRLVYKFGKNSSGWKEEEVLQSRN
# Procedure, shortened: as §1
# CRX = CRX (Homo sapiens, UniProt O43186 1-299); conditions: protein: recombinant; tags: N-terminal GST; dsDNA, one strand shown
# Procedure, shortened: as §1
# ETV1 = ETV1 (Homo sapiens, UniProt P50549 1-477); conditions: protein: recombinant; tags: N-terminal GST; dsDNA, one strand shown
# Procedure, shortened: as §1
# ETV1, sequence (P50549 whole entry): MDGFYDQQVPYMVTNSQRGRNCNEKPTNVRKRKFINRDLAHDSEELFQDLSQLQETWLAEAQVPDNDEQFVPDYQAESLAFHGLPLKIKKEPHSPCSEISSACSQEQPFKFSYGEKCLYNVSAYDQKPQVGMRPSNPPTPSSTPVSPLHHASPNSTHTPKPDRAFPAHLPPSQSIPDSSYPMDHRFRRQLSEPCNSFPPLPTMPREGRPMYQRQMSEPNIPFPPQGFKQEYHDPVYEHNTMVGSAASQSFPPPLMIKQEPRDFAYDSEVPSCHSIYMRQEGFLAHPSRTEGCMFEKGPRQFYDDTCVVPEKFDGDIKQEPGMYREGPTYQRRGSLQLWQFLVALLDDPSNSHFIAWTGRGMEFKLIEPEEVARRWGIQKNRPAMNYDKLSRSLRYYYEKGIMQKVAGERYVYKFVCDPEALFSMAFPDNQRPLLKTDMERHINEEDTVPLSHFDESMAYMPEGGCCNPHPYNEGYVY
# HSF1, sequence (Q00613 whole entry): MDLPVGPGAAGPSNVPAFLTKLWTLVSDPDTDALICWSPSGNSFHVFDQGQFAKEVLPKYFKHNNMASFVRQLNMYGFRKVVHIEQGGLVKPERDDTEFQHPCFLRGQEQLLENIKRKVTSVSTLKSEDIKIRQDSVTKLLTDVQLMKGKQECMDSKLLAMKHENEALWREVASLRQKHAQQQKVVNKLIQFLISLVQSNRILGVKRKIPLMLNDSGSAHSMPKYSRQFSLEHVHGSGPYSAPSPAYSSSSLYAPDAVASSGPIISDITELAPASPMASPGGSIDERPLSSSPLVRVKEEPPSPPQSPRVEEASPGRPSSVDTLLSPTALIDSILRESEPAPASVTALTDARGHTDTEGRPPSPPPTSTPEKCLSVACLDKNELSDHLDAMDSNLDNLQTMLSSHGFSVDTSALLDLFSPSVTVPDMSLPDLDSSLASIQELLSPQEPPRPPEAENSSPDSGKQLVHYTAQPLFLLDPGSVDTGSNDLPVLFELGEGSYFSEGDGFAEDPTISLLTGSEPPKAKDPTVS
# ETV5, sequence (P41161 whole entry): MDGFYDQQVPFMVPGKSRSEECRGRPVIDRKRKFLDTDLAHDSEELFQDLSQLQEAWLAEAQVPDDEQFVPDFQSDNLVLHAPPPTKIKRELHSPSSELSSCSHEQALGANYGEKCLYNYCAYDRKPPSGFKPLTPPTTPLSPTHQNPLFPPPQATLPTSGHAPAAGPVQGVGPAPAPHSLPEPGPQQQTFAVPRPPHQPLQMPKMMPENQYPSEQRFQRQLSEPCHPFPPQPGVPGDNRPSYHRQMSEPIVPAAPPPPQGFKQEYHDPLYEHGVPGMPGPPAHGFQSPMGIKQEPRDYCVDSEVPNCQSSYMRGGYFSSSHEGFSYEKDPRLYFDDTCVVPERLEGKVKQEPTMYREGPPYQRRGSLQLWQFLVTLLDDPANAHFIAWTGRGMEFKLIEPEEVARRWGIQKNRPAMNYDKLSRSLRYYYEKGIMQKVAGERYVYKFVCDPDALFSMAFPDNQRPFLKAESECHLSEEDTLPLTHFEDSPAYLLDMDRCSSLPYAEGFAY
# ELF4, sequence (Q99607 whole entry): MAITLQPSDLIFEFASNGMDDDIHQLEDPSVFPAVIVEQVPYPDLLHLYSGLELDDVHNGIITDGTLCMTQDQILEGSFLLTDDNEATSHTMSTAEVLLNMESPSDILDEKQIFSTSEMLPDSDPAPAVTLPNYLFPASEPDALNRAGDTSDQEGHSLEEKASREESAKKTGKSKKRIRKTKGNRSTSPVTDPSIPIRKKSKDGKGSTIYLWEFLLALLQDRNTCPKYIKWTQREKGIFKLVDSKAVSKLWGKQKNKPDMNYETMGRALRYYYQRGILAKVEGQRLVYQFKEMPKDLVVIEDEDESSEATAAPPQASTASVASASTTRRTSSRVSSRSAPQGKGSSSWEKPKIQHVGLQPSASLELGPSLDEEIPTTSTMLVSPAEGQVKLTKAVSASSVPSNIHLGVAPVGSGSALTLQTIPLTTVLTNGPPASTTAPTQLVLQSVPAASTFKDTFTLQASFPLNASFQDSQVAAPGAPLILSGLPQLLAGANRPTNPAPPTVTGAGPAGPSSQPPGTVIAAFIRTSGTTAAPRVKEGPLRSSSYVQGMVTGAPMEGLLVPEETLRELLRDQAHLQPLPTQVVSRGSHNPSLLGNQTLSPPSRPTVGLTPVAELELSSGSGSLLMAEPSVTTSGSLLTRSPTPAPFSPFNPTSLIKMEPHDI
# CRX, sequence (O43186 whole entry): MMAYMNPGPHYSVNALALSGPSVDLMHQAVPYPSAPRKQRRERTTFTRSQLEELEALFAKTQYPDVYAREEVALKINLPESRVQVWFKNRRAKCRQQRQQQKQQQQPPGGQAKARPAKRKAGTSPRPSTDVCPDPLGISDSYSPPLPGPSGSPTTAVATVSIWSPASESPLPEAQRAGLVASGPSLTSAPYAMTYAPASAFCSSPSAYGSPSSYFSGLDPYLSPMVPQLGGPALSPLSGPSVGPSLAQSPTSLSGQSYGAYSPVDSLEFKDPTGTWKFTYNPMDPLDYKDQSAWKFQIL
sequence,measurement,setting,value
AGTACT,binding signal,FEV,"1.28 fold enrichment (6-mer frequency, TF over GST control)"
same,binding signal,ETV5,"1.19 fold enrichment (6-mer frequency, TF over GST control)"
same,binding signal,HSF1,"1.03 fold enrichment (6-mer frequency, TF over GST control)"
same,binding signal,SPIC,"1.35 fold enrichment (6-mer frequency, TF over GST control)"
same,binding signal,ELF4,"1.19 fold enrichment (6-mer frequency, TF over GST control)"
same,binding signal,ELK4,"1.12 fold enrichment (6-mer frequency, TF over GST control)"
same,binding signal,ETV2,"1.11 fold enrichment (6-mer frequency, TF over GST control)"
same,binding signal,ELF3,"1.29 fold enrichment (6-mer frequency, TF over GST control)"
same,binding signal,CRX,"1.02 fold enrichment (6-mer frequency, TF over GST control)"
same,binding signal,ETV1,"1.19 fold enrichment (6-mer frequency, TF over GST control)"
